# From PubChem
# ALR H2O2 inh = blocks human ALR sulfhydryl oxidase activity. inhibition, % (test concentration not listed). P55789. purified ALR, DTT oxidation, H2O2 HRP-luminol luminescence. 3.8% of 290,000 active;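 active = mean replicate inhibition above about 79%, with every replicate also reaching it, limit read from the data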
# Target sequence (P55789 whole entry, looked up): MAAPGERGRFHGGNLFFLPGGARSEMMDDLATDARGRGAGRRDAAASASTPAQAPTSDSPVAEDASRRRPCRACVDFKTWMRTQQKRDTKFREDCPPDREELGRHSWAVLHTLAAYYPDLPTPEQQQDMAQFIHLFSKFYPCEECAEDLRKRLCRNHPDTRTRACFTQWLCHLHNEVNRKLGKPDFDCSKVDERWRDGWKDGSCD
# Bfl-1 A1 inh = inhibitors of the anti-apoptotic protein A1, read as caspase activation; MEF A1-2A-BIM cells, Caspase-Glo 3/7 luminescence, 3 h; percent of clofoctol response, vehicle zero; AID 2462; caspase activation, % (test concentration not listed); 0.066% of 330,000 active;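 active = over half of replicate activation scores above 10%, or exactly half above 10 with the replicate mean above 10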
# VLA-4 inh = inhibition in a human VLA-4 binding assay. P13612. VLA-4 expressing cells, ligand binding flow cytometry. inhibition, % (about 7 µM as worked out from the volumes in the protocol). 0.2% of 330,000 active; in the data active = inhibition above about 50%
# AHR act = human AHR activation; P35869; AHR-responsive luciferase reporter cells, luminescence; activation, % at 5 µM; 2.5% of 320,000 active; in the data active = activation above about 47%;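 note: 0% = vehicle wells and 100% = reference agonist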
# Mot1-301 SUMO = SUMOylation pathway inhibition by Mot1-301 growth rescue. S. cerevisiae Mot1-301 growth rescue, ATP luminescence, 38.5C; percent above DMSO median, 100 means doubled. growth rescue, % at 18.8 µM. 1% of 320,000 active. AID 2716;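 active = every valid replicate shows activation above 250% relative to neutral control wells; inactive = the rest, any valid replicate at or below 250%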;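 note: OY570 slx delta 5 strain wells were the positive control but not used for scaling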
# Efflux pump inh = inhibitors of Candida antifungal efflux pumps expressed in yeast; S. cerevisiae Candida pump triplex, Nile Red efflux; inhibition, % at 10 µM; 0.44% of 330,000 active; AID 485275;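 active = plate passing quality check with inhibition over a set limit, or well fluorescence over plate mean plus 4 SD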;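 note: Nile Red retained in pooled yeast measured as flow cytometry median fluorescence; 0% = buffer negative control and 100% = Enniatin B positive control; higher means more Nile Red kept so more efflux inhibition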
# Active calls of the source: *; i = inactive; . = not tested or not shown. Only some compounds are listed: those with a hit (about 7.2% of all), similar ones and a draw of the others.
SMILES,ALR H2O2 inh,Bfl-1 A1 inh,VLA-4 inh,AHR act,Mot1-301 SUMO,Efflux pump inh
CC1(C(=O)CSc2nc3ccccc3s2)CCC(=O)O1 (centres undefined),99*,0,31,13,-38,0
C=CCNC(=O)c1ccccc1S(=O)c1ccccc1C#N (centres undefined),99*,1,-2,-2,116,0
Cc1sc(NC(=O)c2ccco2)c(C(=O)c2ccc(Cl)cc2)c1C,97*,-1,-2,1,-18,0
CCN(CC)C(=O)Oc1ccc(Br)cc1C(=O)Nc1ccc(F)cc1F,-10,1,6,89*,-14,0
O=C(Nc1cccc2ccccc12)c1cccc(F)c1,-43,0,25,.,-6,0
C=C(C)CSc1nc2ccccc2[nH]1,-4,-5,-11,12,6,0
CCOC(=O)C(=O)NNc1cccc(C)c1C,98*,1,-17,7,7,0
CCCCN(C)C1CCN(C(=S)Nc2cccc(SC)c2)CC1,-4,1,-1,3,5,0
Cc1ccc(-c2nc(CS(=O)CC(=O)NCCC(C)C)c(C)o2)cc1 (centres undefined),98*,0,-3,3,-21,0
O=C(N/N=C/c1c[nH]c2ccccc12)c1ccccc1,16,-1,4,17,-2,0
COc1cc(C(C)=O)ccc1OCC(O)CN1CCN(c2ccc(C)c(C)c2)CC1 (centres undefined),98*,0,3,-1,-7,0
CCn1cnc2cc(NCc3ccc(N(C)C)cc3)ccc21,98*,0,20,0,-18,0
Cc1nn(-c2nnc(C)c(=O)[nH]2)c(C)c1SCC(=O)Nc1ccc(C(C)C)cc1,98*,0,4,2,-12,0
CC(=O)c1cccc(NC(=S)N2CCN(CCN3C(=O)c4cccc5cccc(c45)C3=O)CC2)c1,-1,-1,-5,1,-12,0
C=CCn1c(N)c(C(=O)NCc2ccco2)sc1=S,98*,0,-4,4,11,0
O=C(Nc1ccc(-c2cc3ccccc3oc2=O)c(Cl)c1)c1cccnc1,20,0,-1,41,-12,0
O=C(Nc1sc2c(c1C(=O)O)CCC2)c1ccc(F)cc1,59,-6,9,9,10,0
OCCN1CCN(CCCN2c3ccccc3Sc3ccc(C(F)(F)F)cc32)CC1,98*,0,-2,0,-10,0
N=c1sccn1CC(=O)Nc1ccc([N+](=O)[O-])cc1Cl,1,0,5,1,-17,0
Cc1cccc(C)c1OCC(=O)N(Cc1cccs1)C1CCS(=O)(=O)C1 (centres undefined),-1,0,5,-1,-2,0
CN(Cc1cccs1)C(=O)COc1cccc2c1OC(C)(C)C2,4,-1,7,0,-6,0
O=c1cc(-c2ccccc2)[nH]c2[nH]n(-c3ccccc3)c(=O)c12,99*,2,-2,-3,11,0
COc1ccc(CC(=O)NC(C)c2nnc(SCC(=O)c3ccc(OC)cc3)n2C)cc1 (centres undefined),44,0,-3,2,-7,0
Cc1nc(C)c(-c2csc(Nc3ccc(F)cc3)n2)s1,94*,0,-4,35,23,0
COc1ccccc1OCC(=O)N/N=C/c1cccc2cccnc12,0,0,5,5,-4,0
SMILES,ALR H2O2 inh,Bfl-1 A1 inh,VLA-4 inh,AHR act,Mot1-301 SUMO,Efflux pump inh
CN(C)S(=O)(=O)c1cccc(NC(=O)c2cncc(Br)c2)c1,-4,0,10,17,45,0
CN(C)c1ccc(CNc2ccccn2)cc1,98*,1,9,6,10,0
Cc1ccc(Oc2ccc(NS(=O)(=O)c3cccc(C(=O)O)c3)cc2)cc1,50,2,8,-1,-6,0
Cc1ccccc1C(=O)NC(=S)N(C)C1CCCCC1,8,0,-5,11,-1,3
Cc1cccc(C)c1Nc1c(-c2ccc(N3CCOCC3)cc2)nc2cnccn12,99*,0,-5,17,-1,0
COc1cc(C(=O)CCN2CCC(c3ccccc3)C2)cc(OC)c1OC (centres undefined),98*,0,8,-3,-11,0
O=C(NC(=S)Nc1cccc2cccnc12)c1ccccc1,-8,1,3,32,0,0
COc1cc(/C=C2/NC(=O)N(Cc3ccccc3F)C2=O)cc(OC)c1O,99*,1,-4,1,13,0
CCC(C)(C)NC(=O)C(c1ccc(OC)cc1)N(C(=O)CCC(=O)Nc1cc(C)on1)c1cccc(F)c1 (centres undefined),.,0,2,-3,57,0
C(=N\NC1=Nc2cccc3cccc1c23)/c1cccnc1,-20,-4,-199,74*,-8,0
CCCN(C(=O)C1CCCN(c2ncnc3c2nc2n3CCCCC2)C1)c1ccc(F)cc1 (centres undefined),-4,-2,-2,5,5,0
O=C(NC(=S)NNC(=O)[C@H]1C[C@@H]1c1ccccc1)c1cccc(F)c1,98*,0,20,4,-28,0
COc1ccccc1C(=O)Nc1ccc(C)cc1C(=O)c1ccccc1,10,-1,12,52*,0,0
CC(=O)N1c2ccc3ccccc3c2C2C=CCC2C1c1ccc(Br)cc1 (centres undefined),-54,1,-98,85*,15,0
CCn1c(NCc2c[nH]c3ccccc23)nc2ccccc21,39,1,1,48*,.,0
CCOC(=O)c1sc(NC(=O)CSc2nccn2C)nc1C,98*,0,-6,3,-3,0
CCOc1ccc(NC(=O)C2CCCN(S(=O)(=O)c3ccc4c(c3)CC(C)N4C(C)=O)C2)cc1 (centres undefined),-4,-1,0,-1,-7,0
CCCCOC(=O)c1ccc(OC(=O)N2CCOCC2)cc1,0,1,-4,2,8,0
S=C1NCCC12C(=S)Nc1ccccc12 (centres undefined),42,0,15,-1,-1,0
C=CCNC(=O)c1ccccc1NC(=O)c1ccc(Cl)c(S(=O)(=O)Nc2ccccc2)c1,-3,1,1,1,161,0
Cc1c(Cl)cccc1-n1c(SCC(=O)N2CCC(C(=O)O)CC2)nc2ccccc2c1=O,1,2,0,-3,291,0
CCN(CC)C(=O)C1=C(C)Nc2ncnn2C1c1cccnc1 (centres undefined),.,0,11,1,2,0
CN(C)c1ccc(/C=N/n2c(-c3cccnc3)n[nH]c2=S)cc1,98*,-1,-10,-2,8,0
Cc1cc2ncn(-c3ncccc3[N+](=O)[O-])c2cc1C,1,0,3,48*,2,0
CCOC(=O)c1ccccc1NC(=O)Cc1ccc(S(=O)(=O)N2CCCC2)s1,0,-3,-9,3,17,0
